Measurements from PubChem BioAssay AID1159580 (chemical genetic matrix, 2015).
Several values for one entry are separate records, joined by “and”; a condition that tells them apart may be missing. Equal entries are not always repeated. Out of some 5,500 compounds screened, about 2,000 (36%) were called active. Another 18% or so got no clear call; they are omitted. Cut-off read from the data, not from the text of the source: active = normalized growth mostly below about 0.91 (no sharp cut-off); inconclusive = no clear call, values can overlap the other calls; inactive = mostly above about 0.92. The list shows a part of the results.

Assay: chemical genetic growth profiling, strain panel (AID 1159580);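 note: tested at 20 µM; growth read once vehicle control cultures reached saturation at 30 °C; 1 = growth at the plate median or of vehicle wells; lower values mean less growth of the strain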
Details: S. cerevisiae deletion strains, growth OD

Measured: normalized growth

COC(=O)C1=COC(C)C2CN3CCC4(C(=O)Nc5ccccc54)C3CC12 (configuration not stated)
inactive: locus YAL021C, strain ccr4, active compounds read low 1.02 and 1.01 | locus YAL026C, strain drs2, active compounds read low 1.02 | locus YAL030W, strain snc1, active compounds read low 1.01 | locus YBL061C, strain skt5, active compounds read low 1.04 and 1.02 and 1.03 | locus YBR009C, strain hhf1, active compounds read low 1.04 and 1.01 and 1.02 | locus YBR023C, strain chs3, active compounds read low 1.02 and 1.01 | locus YBR171W, strain sec66, active compounds read low 1.03 and 1.02 | locus YBR231C, strain swc5, active compounds read low 1.02 | locus YBR279W, strain paf1, active compounds read low 1.02 and 1.01 | locus YCL011C, strain gbp2, active compounds read low 1.02 and 1.01 | locus YCL016C, strain dcc1, active compounds read low 1.01 | locus YCL061C, strain MRC1, active compounds read low 1.02 and 1.01 | locus YCL069W, strain vba3, active compounds read low 1.02 and 1.01 | locus YCR088W, strain abp1, active compounds read low 1.02 and 1.01 | locus YDL005C, strain med2, active compounds read low 1.02 and 1.01 | locus YDL040C, strain nat1, active compounds read low 1.02 | locus YDR001C, strain nth1, active compounds read low 1.02 and 1.01 | locus YDR069C, strain doa4, active compounds read low 1.02 and 1.04 | locus YDR137W, strain rgp1, active compounds read low 0.988 and 0.962 and 0.914 | locus YDR159W, strain sac3, active compounds read low 1.05 and 1.02 and 1.03 | locus YDR195W, strain ref2 0.992 and 0.996 and 1.01 | locus YDR297W, strain sur2, active compounds read low 1.02 | locus YDR334W, strain swr1, active compounds read low 1.02 and 1.01 | locus YDR335W, strain msn5, active compounds read low 1.03 and 1.02 | locus YDR392W, strain spt3, active compounds read low 1.04 and 1.02 | locus YEL003W, strain gim4, active compounds read low 1.03 and 1.02 | locus YEL037C, strain rad23, active compounds read low 1.01 and 1.02 | locus YEL061C, strain CIN8 (second series), active compounds read low 1.02 and 1.01 | locus YER015W, strain faa2, active compounds read low 1.02 | locus YER016W, strain bim1, active compounds read low 1.01 and 1.02 | locus YER111C, strain swi4, active compounds read low 1.03 and 1.02 and 1.04 | locus YER155C, strain BEM2 (second series), active compounds read low 1.03 and 1.02 and 1.04 | locus YFR010W, strain ubp6, active compounds read low 1.02 | locus YGL167C, strain pmr1, active compounds read low 1.03 and 1.01 and 1.02 | locus YGL173C, strain kem1, active compounds read low 1.04 and 1.02 and 1.03 | locus YGL227W, strain vid30, active compounds read low 1.03 and 1.01 and 1.02 | locus YGL240W, strain doc1, active compounds read low 1.02 | locus YGL253W, strain hxk2, active compounds read low 1.02 and 1.01 | locus YHR013C, strain ard1, active compounds read low 1.03 and 1.01 and 1.02 | locus YHR027C, strain rpn1, active compounds read low 1.02 and 1.01 | locus YHR142W, strain chs7, active compounds read low 1.02 and 1.01 | locus YJL092W, strain hpr5, active compounds read low 1.03 and 1.01 and 1.02 | locus YJL095W, strain BCK1 (second series), active compounds read low 1.01 and 1.02 | locus YJL115W, strain asf1, active compounds read low 1.02 and 1.01 | locus YJL129C, strain trk1, active compounds read low 1.03 and 1.02 | locus YJL154C, strain vps35, active compounds read low 1.02 and 1.01 | locus YJL164C, strain tpk1, active compounds read low 1.02 and 1.03 | locus YJL166W, strain qcr8, active compounds read low 1.03 and 1.01 and 1.02 | locus YJL187C, strain SWE1, active compounds read low 1.02 and 1.01 | locus YKL160W, strain elf1, active compounds read low 1.02 | locus YKR026C, strain gcn3, active compounds read low 1.02 and 1.03 | locus YKR091W, strain srl3, active compounds read low 1.02 and 1.03 | locus YLL001W, strain dnm1, active compounds read low 1.03 and 1.02 | locus YLL026W, active compounds read low 1.01 and 1.02 | locus YLL041C, strain sdh2, active compounds read low 1.02 and 1.01 | locus YLR027C, strain aat2, active compounds read low 1.03 and 1.01 | locus YLR221C, strain rsa3, active compounds read low 1.02 and 1.01 | locus YLR258W, strain gsy2, active compounds read low 1.02 | locus YLR262C, strain YPT6 (second series), active compounds read low 1.02 and 1.01 and 0.938 | locus YLR320W, strain mms22, active compounds read low 1.04 and 1.03 | locus YLR342W, strain FKS1, active compounds read low 1.02 | locus YLR357W, strain rsc2, active compounds read low 1.02 and 0.996 and 1.03 | locus YLR370C, strain arc18, active compounds read low 1.03 and 1 and 1.01 | locus YLR384C, strain iki3, active compounds read low 1.02 and 1.01 | locus YML120C, strain ndi1, active compounds read low 1.04 and 1.02 and 1.03 | locus YMR058W, strain fet3, active compounds read low 1.02 | locus YMR125W, strain sto1, active compounds read low 1.02 and 1.04 | locus YMR129W, active compounds read low 1.02 and 1.01 | locus YMR205C, strain PFK2, active compounds read low 1.03 and 1.02 | locus YMR231W, strain pep5, active compounds read low 1 and 1.01 | locus YNL071W, strain lat1, active compounds read low 1.02 and 1.01 | locus YNL209W, strain ssb2, active compounds read low 1.02 and 1.01 | locus YNL248C, strain rpa49, active compounds read low 1.02 and 1.01 | locus YNL322C, strain KRE1 (second series), active compounds read low 1.01 and 1.02 | locus YNR049C, strain mso1, active compounds read low 1.02 and 1.01 and 1.03 | locus YOR001W, strain rrp6, active compounds read low 1.03 and 1.02 | locus YOR070C, strain gyp1, active compounds read low 1.02 and 1.01 | locus YOR080W, strain dia2, active compounds read low 1.03 and 1.02 | locus YOR083W, strain WHI5, active compounds read low 1.02 and 1.01 | locus YOR106W, strain vam3, active compounds read low 1.02 | locus YOR265W, strain rbl2, active compounds read low 1.01 and 1.02 | locus YOR270C, strain vph1, active compounds read low 1.02 and 1.04 and 1.03 | locus YOR290C, strain snf2, active compounds read low 1.02 | locus YPL051W, strain arl3, active compounds read low 1.01 | locus YPL078C, strain atp4, active compounds read low 1.02 | locus YPL106C, strain sse1, active compounds read low 0.998 and 1 and 1.02 | locus YPL240C, strain hsp82, active compounds read low 1 and 1.02
